Source: PubChem BioAssay (EPA / NIEHS)
Active and inactive are the calls of the source. The calls were made as follows: active = hit-call score of the fitted dose curve at least 0.9, where 1 is the maximum; inactive = score below 0.9.

Key:
Conditions in all cases: mRNA level, 48 h; actives raise or lower the signal
[1] = read-out: Alpha-fetoprotein (AFP) gene, AFP (gene 174); assay: LTEA_HepaRG_AFP: Life Technologies and Expression Analysis (LTEA) Assay for Alpha-fetoprotein (AFP) gene using HepaRG (AID 2283472)
In short: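 Human HepaRG cells plated 48 h, then switched to serum-free induction medium and exposed in duplicate for 48 h to 8-point half-log series from 100 uM in 0.5% DMSO. AFP mRNA by qRT-PCR, normalized to ACTB, GAPDH, POLR2A; bidirectional fit versus DMSO.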

[2] = read-out: BCL2L11 (gene 10018); assay: LTEA_HepaRG_BCL2L11: Life Technologies and Expression Analysis (LTEA) Assay for Bcl-2 (BCL2L11) gene using HepaRG (AID 2283473)
In short: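 Human hepatic HepaRG cultures are treated 48 h with test chemicals (maximum 100 uM, 0.5% DMSO vehicle). Expression of BCL2L11 is measured by qRT-PCR against ACTB, GAPDH and POLR2A, with activity in either direction scored relative to vehicle.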

[3] = read-out: Apolipoprotein A-V (APOA5) gene, APOA5 (gene 116519); assay: LTEA_HepaRG_APOA5: Life Technologies and Expression Analysis (LTEA) Assay for Apolipoprotein A-V (APOA5) gene using HepaRG (AID 2283474)
In short: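 Concentration-response of APOA5 expression in HepaRG: eight half-log doses to 100 uM, 48 h, qRT-PCR normalized to ACTB/GAPDH/POLR2A, bidirectional fitting with 0.5% DMSO as baseline.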

[4] = read-out: Bcl-2 (BID) gene, BID (gene 637); assay: LTEA_HepaRG_BID: Life Technologies and Expression Analysis (LTEA) Assay for Bcl-2 (BID) gene using HepaRG (AID 2283476)
In short: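 Differentiated HepaRG cells in serum-free induction medium were exposed in duplicate for 48 h to eight half-log concentrations up to 100 uM in 0.5% DMSO. BID mRNA was quantified by qRT-PCR, normalized to ACTB, GAPDH and POLR2A.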

[5] = read-out: Caspase-3 (Homo sapiens) (UniProt P42574); assay: LTEA_HepaRG_CASP3: Life Technologies and Expression Analysis (LTEA) Assay for cysteine-aspartic acid protease (CASP3) using HepaRG (AID 2283477)
In short: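 Transcript-level assay: CASP3 mRNA in human HepaRG after 48 h treatment, eight half-log concentrations from 100 uM in 0.5% DMSO, quantified by qRT-PCR.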

[6] = read-out: Cytochrome P450 (CYP24A1), CYP24A1 (gene 1591); assay: LTEA_HepaRG_CYP24A1: Life Technologies and Expression Analysis (LTEA) Assay for Cytochrome P450 (CYP24A1) using HepaRG (AID 2283478)
In short: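 Gene expression of CYP24A1 by TaqMan qRT-PCR in HepaRG after 48 h treatment, highest concentration 100 uM; activity fitted in both directions relative to DMSO vehicle.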

[7] = read-out: Cytochrome P450 (CYP1A2), CYP1A2 (gene 1544); assay: LTEA_HepaRG_CYP1A2: Life Technologies and Expression Analysis (LTEA) Assay for Cytochrome P450 (CYP1A2) using HepaRG (AID 2283479)
In short: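 In duplicate wells, HepaRG cultures maintained in 0.5% DMSO were treated 48 h across an 8-point, half-log series topping at 100 uM; phenobarbital (1 mM) served as induction control. Expression was read by qRT-PCR.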

[8] = read-out: cysteine-aspartic acid protease (CASP8), CASP8 (gene 841); assay: LTEA_HepaRG_CASP8: Life Technologies and Expression Analysis (LTEA) Assay for cysteine-aspartic acid protease (CASP8) using HepaRG (AID 2283480)
In short: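 Differentiated human HepaRG cells, plated 48 h then switched to serum-free induction medium, were exposed in duplicate for 48 h to 8 half-log concentrations up to 100 uM in 0.5% DMSO. CASP8 mRNA was quantified by qRT-PCR, normalized to ACTB/GAPDH/POLR2A.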

[9] = read-out: CYP2C8 (gene 1558); assay: LTEA_HepaRG_CYP2C8: Life Technologies and Expression Analysis (LTEA) Assay for CYP2C8 using HepaRG (AID 2283483)
In short: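 Differentiated human HepaRG cells were exposed for 48 h in serum-free induction medium to eight half-log concentrations up to 100 uM in 0.5% DMSO, in duplicate. CYP2C8 mRNA was measured by TaqMan qRT-PCR, normalized to ACTB, GAPDH and POLR2A, and fitted bidirectionally against DMSO.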

[10] = read-out: CYP2C9 (gene 1559); assay: LTEA_HepaRG_CYP2C9: Life Technologies and Expression Analysis (LTEA) Assay for CYP2C9 using HepaRG (AID 2283484)
In short: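 Differentiated human HepaRG cells were exposed 48 h in serum-free induction medium to eight half-log concentrations up to 100 uM in 0.5% DMSO. CYP2C9 mRNA was measured by qRT-PCR, normalized to ACTB, GAPDH and POLR2A, and fitted bidirectionally against DMSO.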

[11] = read-out: CYP2E1 (gene 1571); assay: LTEA_HepaRG_CYP2E1: Life Technologies and Expression Analysis (LTEA) Assay for CYP2E1 using HepaRG (AID 2283485)
In short: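 HepaRG cells in serum-free induction medium exposed 48 h to test chemicals, 8 half-log concentrations up to 100 uM in 0.5% DMSO, duplicate. CYP2E1 mRNA by qRT-PCR, normalized to ACTB, GAPDH, POLR2A; bidirectional fit versus DMSO.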

[12] = read-out: CYP4A11 (gene 1579); assay: LTEA_HepaRG_CYP4A11: Life Technologies and Expression Analysis (LTEA) Assay for CYP4A11 using HepaRG (AID 2283486)
In short: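 Human hepatic HepaRG cultures receive duplicate 48 h exposures across a concentration-response series topping at 100 uM. Expression changes in CYP4A11 are measured by qRT-PCR relative to DMSO controls.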

[13] = read-out: Cytochrome P450 3A4 (Homo sapiens) (UniProt P08684); assay: LTEA_HepaRG_CYP3A4: Life Technologies and Expression Analysis (LTEA) Assay for CYP3A4 using HepaRG (AID 2283487)
In short: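 HepaRG, 48 h exposure, 8-pt CRC from 100 uM (half-log), 0.5% DMSO, duplicates; serum-free induction medium. Readout: CYP3A4 mRNA, qRT-PCR, ACTB/GAPDH/POLR2A normalization. Bidirectional fit vs DMSO.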

[14] = read-out: DNA damage-inducible transcript 3 (DDIT3), DDIT3 (gene 1649); assay: LTEA_HepaRG_DDIT3: Life Technologies and Expression Analysis (LTEA) Assay for DNA damage-inducible transcript 3 (DDIT3) using HepaRG (AID 2283488)
In short: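 Differentiated human HepaRG cells in serum-free induction medium were exposed in duplicate for 48 h to 8 concentrations (top 100 uM, half-log steps, 0.5% DMSO). DDIT3 mRNA measured by TaqMan qRT-PCR, normalized to ACTB/GAPDH/POLR2A; bidirectional fit versus DMSO.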

[15] = read-out: Pro-epidermal growth factor (Homo sapiens) (UniProt P01133); assay: LTEA_HepaRG_EGF: Life Technologies and Expression Analysis (LTEA) Assay for Epidermal growth factor (EGF) using HepaRG (AID 2283489)
In short: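 Concentration-response mRNA assay: HepaRG cells dosed 48 h (max 100 uM, 0.5% DMSO), EGF measured by qRT-PCR and normalized to ACTB/GAPDH/POLR2A.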

[16] = read-out: Early growth response protein 1 (EGR1) transcription factor, EGR1 (gene 1958); assay: LTEA_HepaRG_EGR1: Life Technologies and Expression Analysis (LTEA) Assay for Early growth response protein 1 (EGR1) transcription factor using HepaRG (AID 2283490)
In short: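 Differentiated human HepaRG cells in serum-free induction medium were exposed in duplicate for 48 h to eight concentrations (top 100 uM, half-log steps) in 0.5% DMSO. EGR1 mRNA was quantified by qRT-PCR, normalized to ACTB, GAPDH and POLR2A, and fitted bidirectionally versus DMSO.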

[17] = read-out: Ezrin (EZR), EZR (gene 7430); assay: LTEA_HepaRG_EZR: Life Technologies and Expression Analysis (LTEA) Assay for Ezrin (EZR) using HepaRG (AID 2283491)
In short: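 Read-out is EZR transcript level by qRT-PCR, normalized to three housekeeping genes and fitted bidirectionally against the DMSO control. Human HepaRG cells received test chemicals for 48 h at eight half-log concentrations up to 100 uM in 0.5% DMSO.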

[18] = read-out: Cytochrome P450 (CYP2B6), CYP2B6 (gene 1555); assay: LTEA_HepaRG_CYP2B6: Life Technologies and Expression Analysis (LTEA) Assay for Cytochrome P450 (CYP2B6) using HepaRG (AID 2283481)
In short: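 Human HepaRG, 48 h dosing, 0.5% DMSO vehicle, top dose 100 uM. CYP2B6 transcript by qRT-PCR, housekeeping-normalized, bidirectional curve fit.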

[19] = read-out: Cytochrome P450 2C19 (Homo sapiens) (UniProt P33261); assay: LTEA_HepaRG_CYP2C19: Life Technologies and Expression Analysis (LTEA) Assay for CYP2C19 using HepaRG (AID 2283482)
In short: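 Endpoint: CYP2C19 mRNA change, bidirectional fit vs 0.5% DMSO. Cells: HepaRG, 48 h exposure, eight-point series topping at 100 uM. Quantitation: qRT-PCR normalized to ACTB, GAPDH, POLR2A.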

Measured: AC50

Chain of Cytochrome P450 2C19 (Homo sapiens) (P33261 whole entry, looked up): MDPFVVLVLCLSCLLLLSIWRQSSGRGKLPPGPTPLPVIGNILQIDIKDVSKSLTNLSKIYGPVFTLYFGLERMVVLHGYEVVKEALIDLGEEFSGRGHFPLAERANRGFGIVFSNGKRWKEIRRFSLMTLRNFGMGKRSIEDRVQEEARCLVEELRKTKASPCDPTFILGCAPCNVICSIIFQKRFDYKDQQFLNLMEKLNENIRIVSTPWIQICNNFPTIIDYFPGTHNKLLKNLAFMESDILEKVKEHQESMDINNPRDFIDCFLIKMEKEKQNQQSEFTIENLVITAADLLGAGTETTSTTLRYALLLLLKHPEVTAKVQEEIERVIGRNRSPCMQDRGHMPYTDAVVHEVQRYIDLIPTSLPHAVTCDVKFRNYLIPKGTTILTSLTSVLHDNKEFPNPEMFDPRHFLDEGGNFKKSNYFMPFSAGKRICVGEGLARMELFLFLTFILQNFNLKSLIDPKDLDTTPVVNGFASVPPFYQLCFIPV
Chain of Caspase-3 (Homo sapiens) (P42574 whole entry, looked up): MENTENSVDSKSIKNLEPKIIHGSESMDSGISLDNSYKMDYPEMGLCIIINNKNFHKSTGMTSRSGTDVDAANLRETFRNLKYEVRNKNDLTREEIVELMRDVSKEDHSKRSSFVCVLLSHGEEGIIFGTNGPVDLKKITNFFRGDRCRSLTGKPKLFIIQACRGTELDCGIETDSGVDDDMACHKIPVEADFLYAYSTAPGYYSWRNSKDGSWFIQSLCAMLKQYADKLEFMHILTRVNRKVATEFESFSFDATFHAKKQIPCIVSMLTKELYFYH
Chain of Cytochrome P450 3A4 (Homo sapiens) (P08684 whole entry, looked up): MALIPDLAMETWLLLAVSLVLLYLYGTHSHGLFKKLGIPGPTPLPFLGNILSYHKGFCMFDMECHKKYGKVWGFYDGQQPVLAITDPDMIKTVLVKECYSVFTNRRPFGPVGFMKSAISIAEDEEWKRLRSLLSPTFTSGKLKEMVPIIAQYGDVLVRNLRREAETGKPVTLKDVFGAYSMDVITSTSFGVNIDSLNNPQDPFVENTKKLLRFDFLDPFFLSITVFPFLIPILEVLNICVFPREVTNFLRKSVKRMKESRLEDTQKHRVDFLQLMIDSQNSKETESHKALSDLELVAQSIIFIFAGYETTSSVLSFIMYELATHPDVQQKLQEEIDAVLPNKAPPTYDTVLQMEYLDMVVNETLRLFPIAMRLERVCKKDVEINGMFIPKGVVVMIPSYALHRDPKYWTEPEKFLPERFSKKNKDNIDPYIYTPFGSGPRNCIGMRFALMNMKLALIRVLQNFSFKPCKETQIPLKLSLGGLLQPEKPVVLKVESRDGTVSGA

CCN(CC)CCO
not listed: [18] | [19]
inactive: all other assays above

N#CC(Br)(Br)C(N)=O
not listed: [18] | [19]
inactive: all other assays above

Nc1cc(Cl)cc(C(=O)O)c1Cl
active: [7] 50 µM | [12] 50 µM
not listed: [1] | [14] | [16] | [19]
inactive: all other assays above

O=C(O)C1C2CCC(O2)C1C(=O)O (stereo not given)
active: [1] 75.3 µM | [3] 67.8 µM | [7] 50 µM | [19] 82 µM | [9] 58.9 µM | [10] 86.7 µM | [11] 45.4 µM | [12] 50 µM | [13] 79.7 µM | [15] 13.9 µM | [17] 9.92 µM
inactive: [2] | [4] | [5] | [6] | [16]

[Cl-].[Cl-].[Hg+2]
active: [7] 50 µM
not listed: [14] | [18]
inactive: all other assays above

CN(C)[C@@H]1C(=O)C(C(N)=O)=C(O)[C@@]2(O)C(=O)C3=C(O)c4c(O)cccc4[C@@](C)(O)[C@H]3C[C@@H]12
not listed: [6] | [7] | [10] | [14] | [18] | [19]
inactive: all other assays above

CC(C)N(Cc1ccccc1)C(=O)C(C)(C)C
active: [9] 10.4 µM | [11] 19.6 µM | [13] 3.44 µM
not listed: [14] | [15] | [16] | [18] | [19]
inactive: all other assays above

CCNS(=O)(=O)C(F)(F)C(F)(F)C(F)(F)C(F)(F)C(F)(F)C(F)(F)C(F)(F)C(F)(F)F
active: [1] 65.2 µM | [3] 48.2 µM | [11] 48.2 µM | [12] 12 µM | [16] 35.6 µM
not listed: [14] | [18]
inactive: all other assays above

Cc1ccc(N)cc1
not listed: [14] | [18]
inactive: all other assays above

Cc1ccc(N=C=O)cc1N=C=O
active: [1] 50 µM | [10] 50 µM | [11] 31.1 µM | [12] 20.8 µM | [16] 50 µM
not listed: [6] | [14] | [18] | [19]
inactive: all other assays above

CC(C)COC(=O)c1ccccc1C(=O)OCC(C)C
active: [7] 32.5 µM
not listed: [16] | [18] | [19]
inactive: all other assays above

c1ccc(N=Nc2ccccc2)cc1
active: [7] 50 µM
not listed: [6] | [13] | [19]
inactive: all other assays above
